Screen size: about 290,000 compounds; about 11,000 (3.8%) were called active. The list comes from a sample in which actives are over-represented; it also holds similar structures and randomly drawn compounds. Unmarked numbers belong to inactive results.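 How the source made its calls: active means mean replicate inhibition above about 79%, with every replicate also reaching it (limit read from the data); inconclusive means only one of the two criteria met; inactive means mean below limit and not every replicate reaching it.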
Molecular target: FAD-linked sulfhydryl oxidase ALR (Homo sapiens) (UniProt P55789)
Sequence (P55789 whole entry, looked up): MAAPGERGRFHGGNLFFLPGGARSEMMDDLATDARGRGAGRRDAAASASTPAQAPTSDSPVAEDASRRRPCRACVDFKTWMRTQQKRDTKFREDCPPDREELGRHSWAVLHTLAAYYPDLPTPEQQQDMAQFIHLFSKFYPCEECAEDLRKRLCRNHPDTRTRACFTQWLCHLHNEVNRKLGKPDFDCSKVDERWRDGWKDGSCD
Assay: ALR-catalysed DTT oxidation blockers – biochemical, H2O2 detection, HRP-luminol luminescence, single point, primary screen (AID 485317)
Conditions: purified ALR, stronger effect = higher value, concentration not given here

| Structure (SMILES) | inhibition |
| --- | --- |
| CC1=CC(C)(C)Nc2ccc(OC(=O)CN3C(=O)C4CCCCC4C3=O)cc21 (stereo unspecified) | 85.4% (active) |
| COc1cccc(-c2nc(CS(=O)CC(=O)NCc3ccc(F)cc3)c(C)o2)c1 (stereo unspecified) | 98.8% (active) |
| Cc1ccc(C2(C)NC(=O)N(CC(=O)N3CC(=O)Nc4ccccc43)C2=O)cc1 (stereo unspecified) | 0.292% |
| Cc1noc(C)c1S(=O)(=O)N(C)C[C@H]1Oc2ccc(NC(=O)C3CC3)cc2C(=O)N([C@H](C)CO)C[C@@H]1C | 2.82% |
| CCCC(=O)NC(C)C(c1cccs1)N1CCN(c2ccccc2)CC1 (stereo unspecified) | 97.6% (active) |
| Cc1cc(N2CCOCC2)nc(-c2ccc(Br)cc2)n1 | -3.64% |
| COc1ccccc1C(=O)OCC(=O)Nc1cccc(S(=O)(=O)NC2=NCCCCC2)c1 | 14.6% |
| CC(C)n1c(COc2ccccc2)nc2ccccc21 | 14.1% |
| Cn1cnnc1SCC(=O)Nc1ccc(N2CCOCC2)cc1 | 95.8% (active) |
| CC1(NC(=O)CCS(=O)(=O)c2ccc(Cl)cc2)CCS(=O)(=O)C1 (stereo unspecified) | -4.01% |
| CCC1(c2ccccc2)NC(=O)N(CC(=O)c2ccc3c(c2)OCO3)C1=O (stereo unspecified) | 0.023% |
| COc1ccc(C(=O)NNC(=S)NC(=O)c2ccccc2)cc1 | 34.7% |
| O=C(COC(=O)c1ccc(F)cc1)Nc1ccc2c(c1)OCO2 | -9.08% |
| O=C(CCCCCNC(=O)c1ccccc1)N/N=C/c1ccccc1 | 35.5% |
| CCC(C)N1C(=S)SC(C)(C)C1N(O)C(=O)NC1CCCCC1 (stereo unspecified) | -8.63% |
| Cc1cc(C)c(OCC(=O)N/N=C/c2ccco2)c(C)c1 | -5.47% |
| COc1ccccc1-n1c(SCC(=O)Nc2cccc(C(=O)O)c2)nnc1-c1ccccc1O | 3.17% |
| O=C(CCCOc1ccccc1)NCc1ccco1 | 86.9% (active) |
| Cc1ccc(S(=O)(=O)N/N=C\c2cc3c(cc2[N+](=O)[O-])OCO3)cc1 | -3.17% |

| Structure (SMILES) | inhibition |
| --- | --- |
| CC(C)(C)OC(=O)C[C@H]1C/C=C\C[C@@H](CC(=O)N[C@H](CO)Cc2ccccc2)C(=O)NC[C@@H](c2ccccc2)OC1=O | -2.76% |
| Cc1ccc(NC(=O)Cc2nc(COC(=O)C(C)NS(=O)(=O)c3ccc(C)cc3)cs2)cc1 (stereo unspecified) | 14% |
| COc1ccc(/C=C(\C#N)C(=O)ONC2=NCCCCC2)cc1 | 12.1% |
| CCNC(=O)c1cccc(NC(=O)C2CC(=O)N(CCc3ccccc3)C2)c1 (stereo unspecified) | -0.0795% |
| CCOc1ccc(NC(=O)CN(C)C(=O)CCSc2ccc(F)cc2)cc1OCC | -3.71% |
| CCOC(=O)C1CCCN(C(=O)c2ccc(C)c(S(=O)(=O)N3CCCCC3)c2)C1 (stereo unspecified) | -0.131% |
| CC(C)NC(=O)Nc1cccc2c1O[C@@H](CN(C)S(=O)(=O)c1ccc(F)cc1)[C@@H](C)CN([C@H](C)CO)C2=O | -3.22% |
| CCN(CC)CCCNC(=O)CCc1ccccc1 | -4.98% |
| O=C(CCNC(=O)c1ccc(Br)cc1)Nc1cccc(S(=O)(=O)N2CCCCC2)c1 | -14.1% |
| COc1cc(/C=N/NC(=S)Nc2cccnc2)cc(OC)c1O | 95% (active) |
| CC(C)(C)C(=O)c1cnc(Nc2ccccc2)s1 | 19.3% |
| COc1ccc(Cc2nnc(SCC(=O)N(c3ccccc3)C(C)C)n(N)c2=O)cc1 | -4.76% |
| CC(OC(=O)c1ccc([N+](=O)[O-])cc1)C(=O)NCC1CCCCC1 (stereo unspecified) | -1.04% |
| Cc1ccsc1C(=O)NC1CCCCC1C (stereo unspecified) | -1.25% |
| Cc1ccc(Cc2nnc(SCC(=O)Nc3ccccc3C)[nH]c2=O)cc1 | -2.8% |
| COCC(=O)Nc1c(I)c(C(=O)NCC(O)CO)c(I)c(C(=O)N(C)CC(O)CO)c1I (stereo unspecified) | -12.2% |
| O=C(CN1C(=O)CSC1=O)N1CCCC(Nc2ccc(F)cc2)C1 (stereo unspecified) | 99.1% (active) |
| Cc1ccccc1NC(=O)CSc1ccc2nnc(-c3ccccn3)n2n1 | -1.94% |
| COCCCNC(=O)CC1C[C@H](C(=O)N2CCCCC2)[C@@]2(CCc3ccccc3)c3[nH]c4ccccc4c3CCN2C1=O (stereo partly specified) | -3.65% |

| Structure (SMILES) | inhibition |
| --- | --- |
| CC(NC(=O)COC(=O)Cn1cc(C(F)(F)F)ccc1=O)c1ccccc1 (stereo unspecified) | -3.5% |
| S=c1[nH]nc(COc2ccccc2)n1-c1ccccc1 | 31.7% |
| O=C(COC(=O)CN1C(=O)C2CCCCC2C1=O)Nc1ccc(F)c(F)c1F (stereo unspecified) | -5.29% |
| CCc1nnc(NC(=O)CSc2nc3c(c(=O)n2-c2ccccc2OC)SCC3)s1 | 1.36% |
| COc1ccc(NC(=O)CSc2ncnc3[nH]ncc23)cc1 | 98.6% (active) |
| CCCCNC(=O)C(=O)c1ccccc1NC(C)=O | -1.84% |
| CCN(C[C@H]1N[C@@](CC)(C(=O)OC)[C@H]2C(=O)N(Cc3ccccc3)C(=O)[C@@H]12)S(=O)(=O)c1ccc(C(F)(F)F)cc1 | 17.3% |
| O=C(c1ccc(S(=O)(=O)NCc2ccco2)cc1)N1CCN(c2ccccc2)CC1 | 33.8% |
| CSc1nnc(NC(=O)c2nc(S(=O)(=O)Cc3ccc(C)cc3)ncc2Cl)s1 | 8.89% |
| CC(C)NC(=O)c1ccccc1S(=O)c1ccccc1C#N (stereo unspecified) | 99.6% (active) |
| Oc1cc(O)c2c(c1)OC(c1ccc(O)c(O)c1)C(O)C2 (stereo unspecified) | 98.2% (active) |
| CSCC[C@H](NC(=O)N1CCn2c1nc1ccccc12)C(=O)NC1CCCCC1 | 98.2% (active) |
| Cc1ccc([C@@H]2CC=C(C(=O)O)[C@H](c3cccc(Cl)c3)N2S(=O)(=O)c2ccc(C)cc2)cc1 | 4.58% |
| CCCCC/C=C/C1=CC(=O)C[C@H](c2ccc(Cl)cc2)C1 | 5.58% |
| CCOc1cc(/C=C2\SC(N3CCCC(C)C3)=NC2=O)ccc1O (stereo unspecified) | 98% (active) |
| O=C(Cc1ccc(S(=O)(=O)N2CCOCC2)s1)N1CCN(c2ccc(C(F)(F)F)cc2[N+](=O)[O-])CC1 | -1.8% |
| Cc1ccc(C(=O)NNC(=O)CSc2nnc3ccccn23)cc1 | -4.37% |
| Cc1ccc(COC(=O)CN2C(=O)NC3(CCCC3)C2=O)cc1 | -0.909% |

Source: PubChem BioAssay AID485317 (Broad Institute, 2010)
